Sampled rows, rich in hits. Any-hit rate of the full collection: about 5.4%.
aDG glyco act: increases alpha dystroglycan glycosylation; activation, % at 10 µM; Pro5-aDG cells, alpha-DG glycosylation AlphaScreen (IIH6); 0% Pro5, 100% B10-LARGE cell signal; AID 624168; 360,000 compounds, 0.22% hits;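 active = activation of at least 8% versus controls, or a plate z-score of at least 8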;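 also: Pro5 are CHO cells carrying HIG-tagged alpha-DG that lacks glycosylation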
rCAG binder: molecules binding r(CAG) RNA repeats | r(CAG) RNA repeat, TO-PRO-1 dye displacement fluorescence | inhibition, % at 3 µM | 370,000 compounds, 1.3% hits | AID 651821;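 active = inhibition above the plate cutoff, the mean of all test compounds on that plate plus 3 SD, cut at about 35% in these data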;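 also: 0% = DMSO alone and 100% = 100 µM mitoxantrone as full dye displacement; higher means more dye released from RNA so lower well fluorescence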
A3A deaminase: inhibitors of human APOBEC3A DNA deaminase | recombinant A3A, FAM/TAMRA ssDNA deamination fluorescence | P31941 | AID 493011 | 330,000 compounds, 0.41% hits | inhibition, % at 20 µM;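 active = at least 40% inhibition at 20 µM here, with at most 30% in a related deaminase screen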;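 also: plate controls were A3A with DMSO for no effect and wells lacking A3A enzyme for full effect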
Target sequence (P31941 whole entry, looked up): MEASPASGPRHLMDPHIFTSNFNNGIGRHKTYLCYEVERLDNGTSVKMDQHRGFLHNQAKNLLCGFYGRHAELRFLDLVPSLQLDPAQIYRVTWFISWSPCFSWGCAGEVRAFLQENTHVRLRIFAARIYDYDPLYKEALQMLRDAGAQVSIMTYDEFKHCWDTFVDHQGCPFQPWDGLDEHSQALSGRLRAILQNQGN
PHOSPHO1 inh: inhibitors of human PHOSPHO1 phosphatase; Q8TCT1; recombinant PHOSPHO1, absorbance phosphatase assay; inhibition, % at 13.3 µM; 290,000 compounds, 1.1% hits; in the data active = inhibition above about 60%
Target sequence (Q8TCT1 whole entry, looked up): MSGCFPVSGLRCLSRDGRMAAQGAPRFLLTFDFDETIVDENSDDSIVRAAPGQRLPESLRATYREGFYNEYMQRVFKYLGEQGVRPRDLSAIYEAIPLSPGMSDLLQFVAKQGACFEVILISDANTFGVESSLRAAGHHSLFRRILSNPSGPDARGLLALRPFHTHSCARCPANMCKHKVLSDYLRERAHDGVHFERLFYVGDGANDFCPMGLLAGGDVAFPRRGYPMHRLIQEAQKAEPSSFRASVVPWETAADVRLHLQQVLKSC
APOBEC3G inh: blocks human APOBEC3G single-stranded DNA deamination; Q9HC16; recombinant A3G, ssDNA deamination FAM/TAMRA fluorescence; inhibition, % at 20 µM; 330,000 compounds, 0.28% hits; AID 493012;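 active = inhibition of at least 40% at 20 µM, with no more than 30% in the related APOBEC3A deaminase screen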;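 also: plate controls were DMSO wells with A3G for no effect and wells lacking A3G enzyme for full effect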
ALR H2O2 inh: inhibitors of human sulfhydryl oxidase ALR; P55789; purified ALR, DTT oxidation, H2O2 HRP-luminol luminescence; inhibition, % (test concentration not listed); 290,000 compounds, 3.8% hits;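 active = mean replicate inhibition above about 79%, with every replicate also reaching it, limit read from the data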
Target sequence (P55789 whole entry, looked up): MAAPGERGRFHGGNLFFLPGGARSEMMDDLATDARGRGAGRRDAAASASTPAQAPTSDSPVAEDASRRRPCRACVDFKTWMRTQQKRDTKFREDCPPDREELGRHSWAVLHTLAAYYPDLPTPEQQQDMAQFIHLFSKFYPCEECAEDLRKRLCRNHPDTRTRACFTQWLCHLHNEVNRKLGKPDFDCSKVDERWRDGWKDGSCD
* hit, by the source's call; . = no result shown.

SMILES	aDG glyco act	rCAG binder	A3A deaminase	PHOSPHO1 inh	APOBEC3G inh	ALR H2O2 inh
COC(=O)c1ccc(NC(=S)Nc2ccc(O)cc2)cc1	0.0	0.8	-2.9	7.7	-5.7	99.1*
S=C(NCc1ccco1)Nc1ccc(Cl)c(Cl)c1	0.1	11.0	-1.0	72.0*	-1.3	-0.6
COP(=O)(O)C(Cc1ccccc1)NC(=O)OCc1ccccc1 (centres undefined)	.	2.6	.	.	.	.
CC(C)N1CCCCC(NC(=O)c2ccc(F)c(F)c2)C1=O (centres undefined)	.	-1.4	.	.	.	.
Cc1cc(C(=O)CSc2nnc(-c3ccc(OC(F)F)cc3)o2)c(C)n1Cc1cccs1	0.0	9.4	-2.8	94.5*	-2.3	-16.4
COC(=O)[C@]12C[C@H](CC(=O)NCCCN3CCCC3=O)C(=O)N(Cc3ccco3)C1=C[C@H](C1CCCC1)O[C@@H]2C	.	1.6	.	.	.	.
COc1ccccc1-c1nnc2n1N=C(c1ccc3c(c1)OCO3)CS2	.	2.2	.	.	.	.
Cc1ccc(S(=O)(=O)c2nc(NN(C)C)sc2Cl)cc1	0.3	-2.5	-3.3	-2.4	-2.0	97.1*
COP(=O)(O)C[C@@H]1CCc2cc(C)cc([C@H](CC(C)C)NC(=O)OCc3ccccc3)c2O1	.	26.5	.	.	.	.
COC(=O)c1c(NS(=O)(=O)c2ccc(C)cc2)sc2c1CCC(C)C2 (centres undefined)	-0.1	6.7	-0.6	-16.7	-4.6	8.8
O=C(CC(SCc1ccco1)c1ccc(O)cc1)c1cccs1 (centres undefined)	0.3	-1.0	3.5	23.0	2.0	95.6*
O=S1c2ccccc2Nc2ccccc21	0.0	7.7	2.7	.	1.9	86.8*
CN1c2ccc(-c3cccc(F)c3)cc2[C@H]2[C@H](CCN2S(=O)(=O)c2cccc(F)c2)[C@H]1CO	.	9.1	.	.	.	.
COc1ccc(N/N=C(/C(C)=O)N2CCCc3ccccc32)cc1	0.1	2.0	-1.5	-52.5	-3.4	95.9*
C/C(=N/NC(=O)Cc1cccs1)c1cccc([N+](=O)[O-])c1	.	2.3	.	.	.	.
COc1ccccc1N/N=C(\C#N)C(=N)N1CCOCC1	-0.4	-2.4	-1.3	-5.3	-6.1	82.4*
Cc1cc(OCc2nc3ccccc3s2)ccc1N	-0.2	0.2	-6.1	20.0	-1.1	98.1*
COc1cc(/C=N/NC(=O)c2ccc(CSc3nncn3C)cc2)cc(OC)c1O	0.7	-5.2	-4.6	27.1	-5.4	99.6*
C=C(C)CSc1nc2nc(C)c(Br)cc2[nH]1	-0.2	-1.1	1.2	82.7*	11.2	9.6
CCOc1ccc(N/C(=C(/C(Cl)=C(Cl)Cl)[N+](=O)[O-])n2cncn2)cc1	.	.	-2.5	20.4	2.9	-74.2
CN(C)c1ccc(C(=O)Nc2cccc(S(=O)(=O)N3CCCC3)c2)cc1	-0.3	8.5	-7.2	.	-7.9	.
CCN(CC)C(=O)CSC(Nc1ccc(F)cc1)=C(C#N)C#N	0.2	22.4	-3.6	-2.6	-7.2	98.8*
COc1cc2c(c3c1c(=O)c1ccccc1n3C)C=CC(C)(C)O2	.	0.7	.	.	.	.
O=C(CSc1nnc(-c2ccccn2)n1-c1ccccc1)Nc1ccc(OCc2ccccc2)cc1	.	10.9	.	.	.	.
COc1ccc(CCn2c(C)cc(C(=O)CSc3nnnn3-c3ccccc3)c2C)cc1	0.4	0.4	2.1	71.3*	-1.8	1.7
SMILES	aDG glyco act	rCAG binder	A3A deaminase	PHOSPHO1 inh	APOBEC3G inh	ALR H2O2 inh
CN(C)c1ccc(C(C(=O)NC2CCCC2)N(C(=O)c2ccco2)C2CC2)cc1 (centres undefined)	0.1	-8.6	-2.7	14.3	-6.8	98.7*
O=C(c1cc(C(=O)c2ccco2)cc(C(=O)c2ccco2)c1)c1ccco1	-0.5	0.6	6.7	13.7	0.5	96.8*
CCOC(=O)/C(=C\c1ccccc1)C(=O)CCN1CCOCC1	0.2	4.0	.	.	.	.
S=c1[nH]nc(-c2ccco2)n1/N=C/c1ccc(Cl)cc1	-0.2	10.3	.	-7.1	.	.
COC(=O)[C@]12CCCCC=C1N(Cc1ccc(OC)cc1)C(=O)[C@@H]2CC(=O)NCc1ccc(C)o1	.	2.3	.	.	.	.
COc1cc(C(=O)/C=C/c2cccnc2)ccc1O	0.1	0.1	1.1	26.5	-0.2	99.6*
Cn1cc(SCC(=O)Nc2nc3ccccc3s2)c2ccccc21	-0.2	5.2	-1.2	-6.9	-6.8	98.1*
CN(CCO)c1cccc2c1S(=O)(=O)N(Cc1cn(Cc3cccc(C(F)(F)F)c3)nn1)Cc1ccccc1O2	.	0.2	.	.	.	.
O=C(NNc1nc2ccc(F)cc2s1)c1cccc(F)c1	-0.7	5.6	-3.6	-15.7	-8.6	98.2*
O=C(CCc1c[nH]c2ccccc12)Nc1ccc(Oc2cccnc2)cc1	.	5.7	.	.	.	.
CCc1cccc(Oc2nn[nH]n2)c1	0.0	.	6.1	44.0	1.3	98.1*
O=c1[nH]c2ccccc2nc1C(Cl)c1ccccc1 (centres undefined)	.	.	-4.3	3.2	-1.3	.
COc1ccc(S(=O)(=O)N(C)C(C)CCc2ccco2)cc1 (centres undefined)	-0.1	5.8	0.8	26.5	-7.0	13.4
CC(=O)Nc1ccc(-c2csc(N/N=C\c3ccncc3)n2)cc1	-0.2	11.6	1.1	22.5	20.8	98.8*
CO[C@@]1(NC(=O)CSCC#N)C(=O)N2C(C(=O)O)=C(CSc3nnnn3C)CS[C@@H]21	0.7	52.0*	92.6	10.9	50.8	4.0
Cc1cc(-c2ccccc2)nc(=O)[nH]1	-0.1	2.2	0.1	15.2	-3.0	-3.0
Cc1cc(C)cc(N(CC(=O)Nc2ccccc2)C2=NC3CS(=O)(=O)CC3S2)c1 (centres undefined)	0.4	2.8	-1.1	36.2	-1.5	98.4*
CCCCc1c(-c2ccccc2OC)ncn1Cc1c(F)cccc1F	.	1.5	.	.	.	.
O=C1CCCc2c1[nH]c1ccccc21	-0.1	8.9	-0.4	27.9	0.7	-1.2
CCOC(=O)[C@@]12CCCC3=C1N(CCC3)C(=O)[C@H]2CC(=O)NCc1cccc(C(F)(F)F)c1	.	-1.7	.	.	.	.
C=Cc1ccc(C(=O)Nc2nnc(-c3cccnc3)s2)cc1	.	7.2	.	.	.	.
COC(=O)c1cn(-c2ccc3c(c2)[C@]2(CC(=O)N(C)C2c2ccccc2)C(=O)N3CC(C)C)nn1 (some centres undefined)	.	1.7	.	.	.	.
O=C(CSCC(=O)N1CCCCC1)Nc1nc(-c2ccc(Cl)s2)cs1	-0.5	6.7	0.3	8.6	-1.3	8.0
COC(=O)[C@]12C[C@H](CC(=O)N3CCC(c4ccccc4)CC3)C(=O)N(Cc3ccccc3)C1=C[C@H](COCc1ccccc1)O[C@@H]2C	.	7.6	.	.	.	.
CC(=O)C1=C(c2cccc([N+](=O)[O-])c2)N(C(C)=O)n2c(C)nnc2S1	0.3	-0.4	-5.4	-16.9	-5.8	97.7*

Bioassay records: PubChem, several laboratories
